Whole data set: some 110,000 compounds, median “z-score” near -0.1, cut for the highest 2% near 2. This is one part of a sample in which the highest values are shown more often than they occur. Activity calls are given as the source filed them.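 The calls were made as follows: active = z-score in the third read window above 3 or below -3; inactive = the rest.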
These compounds were tested against Metabotropic glutamate receptor 8 (Rattus norvegicus) (UniProt P70579) (assay: mGluR8 Gi/Go-coupled signaling modulation – cell-based, rat, thallium flux, HTS, primary screen (AID 488969)). Details: HEK293 rat mGluR8, GIRK (G protein-gated inwardly rectifying potassium channel) thallium flux, FluoZin2; at 10 µM; stronger effect = higher value; submaximal glutamate (EC20) added with thallium.
Sequence of Metabotropic glutamate receptor 8 (Rattus norvegicus) (P70579 whole entry, looked up): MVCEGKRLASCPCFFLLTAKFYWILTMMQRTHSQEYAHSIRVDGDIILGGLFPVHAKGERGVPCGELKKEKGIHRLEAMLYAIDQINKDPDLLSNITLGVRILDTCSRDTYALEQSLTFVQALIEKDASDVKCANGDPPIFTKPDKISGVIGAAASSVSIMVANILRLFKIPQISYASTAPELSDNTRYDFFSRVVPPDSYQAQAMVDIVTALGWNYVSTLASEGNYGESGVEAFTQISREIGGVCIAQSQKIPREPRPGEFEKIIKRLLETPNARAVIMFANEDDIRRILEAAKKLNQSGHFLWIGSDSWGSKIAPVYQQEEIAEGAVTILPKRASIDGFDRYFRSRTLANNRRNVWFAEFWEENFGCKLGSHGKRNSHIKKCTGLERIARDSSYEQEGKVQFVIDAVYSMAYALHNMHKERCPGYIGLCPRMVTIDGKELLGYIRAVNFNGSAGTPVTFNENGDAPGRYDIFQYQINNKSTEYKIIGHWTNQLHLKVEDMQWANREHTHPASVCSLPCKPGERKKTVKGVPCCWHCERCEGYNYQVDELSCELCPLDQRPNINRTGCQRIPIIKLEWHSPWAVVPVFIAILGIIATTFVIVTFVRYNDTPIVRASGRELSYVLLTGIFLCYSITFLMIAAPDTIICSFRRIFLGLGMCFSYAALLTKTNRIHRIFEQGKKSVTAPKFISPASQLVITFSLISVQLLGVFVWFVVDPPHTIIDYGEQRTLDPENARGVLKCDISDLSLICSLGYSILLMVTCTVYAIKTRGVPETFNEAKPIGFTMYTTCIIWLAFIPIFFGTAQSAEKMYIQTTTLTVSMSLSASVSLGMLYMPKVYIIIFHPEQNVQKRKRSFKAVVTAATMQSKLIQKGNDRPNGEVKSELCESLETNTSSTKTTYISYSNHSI

| Structure (SMILES) | z-score |
| --- | --- |
| CCCCNC(=S)Nc1ccccc1F | 0.54 |
| Cc1cc(C(=O)CSc2nnc(-c3ccncc3)n2-c2ccccc2)c(C)n1C | 4.58 (active) |
| CCOc1cc(-c2noc(-c3cccnc3)n2)ccc1OC | 3.79 (active) |
| Clc1ccc(/C=N/Nc2nn[nH]n2)cc1 | -1.27 |
| Cc1cccc(NC(=S)N/N=C2/CCCCc3ccccc32)c1 | 0.797 |
| OC1(c2cccc(F)c2)CCN(Cc2ccncc2)CC1 | -0.584 |
| O=C(CCNC(=O)Cn1ccc2ccccc2c1=O)NCCc1ccccc1Cl | -0.0359 |
| CSc1nc(N(C)C)nc(N2CC(=O)N(CCNS(=O)(=O)c3ccc(C)cc3)C2=N)n1 | -0.172 |
| O=C(Cn1cc(C(F)(F)F)cc(Cl)c1=O)NCCc1ccccc1 | -0.155 |
| COc1ccc(N2CCN(C(=O)CSc3nnc4c(C)cc5cc(C)ccc5n34)CC2)cc1 | 1.03 |
| CN(C)S(=O)(=O)c1ccc(NC(=O)c2ccc(Br)o2)cc1 | 0.638 |
| Cc1cccc(NC(=O)CSc2nc(N)cc(N)n2)c1 | -0.298 |
| Cc1ccc(-c2nnc(SCC(=O)Nc3ccc4c(c3)OCCO4)n2N)cc1 | 14.1 (active) |
| CCc1ccccc1NC(=S)NCc1ccc2c(c1)OCO2 | -0.0875 |
| C=CCn1c(-c2csc(-c3ccc(Cl)cc3)n2)n[nH]c1=S | 2.89 |
| COc1ccc(N2C(=O)CC(c3ccc(OC(C)C)cc3)C2=O)cc1 (centres undefined) | -0.209 |
| Cc1nn(-c2ccc(F)cc2)c(Cl)c1/C=N/NC(=O)c1cccc(S(=O)(=O)N2CCCC2)c1 | -0.115 |
| O=C(CSc1nc(C2CCCCC2)nc2ccccc12)NCc1ccc2c(c1)OCO2 | -1.07 |
| O=C(CN1C(=O)/C(=C\c2cccc(F)c2)Oc2ccccc21)N1CCN(c2ccccn2)CC1 | 0.117 |
| O=S(Cc1ccc(Br)cc1)Cc1nnc(SCc2c(Cl)cccc2Cl)n1-c1ccccc1 (centres undefined) | 0.0461 |
| Cc1cc(C(F)F)n2ncc(C(=O)NCCc3ccc(Cl)cc3)c2n1 | -0.612 |
| Cc1ccc(NC2=C(CC(=O)O)C(c3ccccc3)N(c3ccc(C)cc3)C2=O)cc1 (centres undefined) | -0.426 |
| CN(C)/C=C1/N=C(c2ccccc2)OC1=O | -0.23 |

| Structure (SMILES) | z-score |
| --- | --- |
| Cc1nn(-c2ccccc2)c(N)c1C1(O)C(=O)N(C(C)C)c2ccccc21 (centres undefined) | 0.371 |
| O=C(Cc1ccccc1)N/N=C/c1cc(Br)c(Br)o1 | -0.248 |
| CCN(c1ccccc1)S(=O)(=O)c1cc(C(=O)Nc2ccccc2Cl)ccc1F | 2.19 |
| O=C(CSc1cccc2cccnc12)NCc1ccco1 | -0.028 |
| CCC(C)NC(=O)COc1ccc(Br)c(C)c1 (centres undefined) | 0.482 |
| COc1ccc(OC)c(NS(=O)(=O)c2cc(OC)ccc2OC)c1 | -0.0402 |
| CCCN(CCC)CCNC(=O)CS(=O)Cc1nc(-c2ccc(C)cc2)oc1C (centres undefined) | 1.19 |
| Cc1nn(CC(O)COc2ccc3c(c2)CCC3)c(C)c1C (centres undefined) | -0.0908 |
| CCNC(=S)NNC(=O)c1csc(C(C)C)c1 | -0.354 |
| COc1cccc(NC(=O)N(CCCN2CCOCC2)C(C)c2cc3ccccc3o2)c1 (centres undefined) | -2.21 |
| CC1(C)C2CC=C(/C=N/NC(=O)c3ccc(Cl)cc3)C1C2 (centres undefined) | 0.355 |
| Cn1nnnc1SCC(=O)Nc1nc(-c2ccccc2)c(-c2ccccc2)o1 | -0.0372 |
| Cc1cccc(C(=O)Nc2ccc(NC(=O)Cc3ccc(Cl)cc3)cc2)c1 | -0.0593 |
| CC1CCC(n2c(=S)[nH]c3ccccc3c2=O)CC1 (centres undefined) | 8.55 (active) |
| Cc1ccc2cc(COC(=O)c3ccncc3)c(=O)[nH]c2c1 | -0.162 |
| COC(=O)Nc1nnc(Cc2ccc(OC)cc2)s1 | -0.342 |
| Fc1cc(Br)ccc1NC(=S)NCCc1ccccc1 | 7.09 (active) |
| COc1ccc(-c2nc(N)nc(C)c2Oc2ccccc2Br)c(O)c1 | -0.381 |
| O=C(/C=C/Nc1ccccc1)c1ccccc1 | 0.219 |
| COc1ccc(N2CCN(CCNC(=O)Nc3ccc(Cl)cc3)CC2)cc1 | 0.451 |
| O=C(O)CCc1ccc(S(=O)(=O)N2CCOCC2)cc1 | 0.0366 |
| CCOC(=O)c1ccc(NC(=S)NC(=O)c2nn(CC)cc2Br)cc1 | 1.17 |
| O=C(/C=C/c1ccc(Cl)cc1Cl)NC(=S)Nc1ccc(CN2CCOCC2)cc1 | 0.0804 |

| Structure (SMILES) | z-score |
| --- | --- |
| CCC(C)NC(=O)c1ccc(CSCc2cccc(F)c2)o1 (centres undefined) | -0.863 |
| CC(C)C[C@H](NC(=O)NCCc1ccc(Cl)cc1)C(=O)O | 2.58 |
| COc1ccc(-c2c[n+]3c4n2CCCCC4=C(c2ccc(Br)cc2)C3)cc1 | 1.54 |
| Cc1ncsc1CCOC(=O)C1C2CC3CC(C2)CC1C3 (centres undefined) | 0.00939 |
| COc1cc2nc(CN3C(=O)c4ccccc4C3=O)oc(=O)c2cc1OC | -0.733 |
| O=C(NC(=S)NCc1ccc2c(c1)OCO2)c1ccccc1 | 1.1 |
| CCCn1c(SCC(=O)N2N=C3/C(=C/c4ccc(OC)cc4)CCCC3C2c2ccc(OC)cc2)n[nH]c1=O (centres undefined) | -0.0176 |
| CCC1CCCCN1C(=O)CSc1nnc(-c2ccco2)o1 (centres undefined) | 11.1 (active) |
| c1ccc(C2(c3ccccc3)OCC(Cn3cncn3)O2)cc1 (centres undefined) | 0.218 |
| c1ccc(COc2ccc(OCCCCN3CCCC3)cc2)cc1 | 0.565 |
| CCCCC(=O)Nc1ccc(C(=O)NNC(=S)NC(=O)c2cccs2)cc1 | 0.439 |
| CC(C)CCn1cnc2c(NCc3ccccc3)ncnc21 | 2.07 |
| CC(C)C1Cc2c(sc3[nH]c(=S)n(Cc4ccccc4)c(=O)c23)CO1 (centres undefined) | 5.29 (active) |
| CC(=O)C1=C(c2ccccc2)NC(=O)NC1c1ccccc1OCC#N (centres undefined) | 1.96 |
| COc1ccc(OCc2nc(N)nc(Nc3ccc(C)cc3)n2)cc1 | 0.32 |
| CCCOc1ccccc1Nc1nnc(C)c(=O)[nH]1 | 0.409 |
| COc1ccccc1C(c1nnnn1CCc1ccccc1)N1CCN(c2ccccc2)CC1 (centres undefined) | -0.00308 |
| O=c1c2ccc(Cl)cc2[nH]c(=S)n1CCC1=CCCCC1 | 5.05 (active) |
| O=C(/C=C/N1CCOCC1)c1ccc(-c2ccccc2)cc1 | -0.364 |
| O=C(NNC(=O)c1sccc1-n1cccc1)c1ccccc1 | 0.869 |
| CCOc1ccc(CNC(=O)CCn2c(=O)oc3ccccc32)cc1OC | 0.903 |
| Cc1cc2ncn(C(=O)c3c(-c4c(Cl)cccc4Cl)noc3C)c2cc1C | 0.106 |
| NC(=O)SCC(=O)Nc1ccc(Cl)cc1 | 5.18 (active) |

| Structure (SMILES) | z-score |
| --- | --- |
| CCOC(=O)N1CCC(N2C(=O)c3ccccc3C2Nc2ccc(C)cc2)CC1 (centres undefined) | -0.488 |
| COc1cc2c(cc1OC)C(C1C(=O)CCCC1=O)N(C(=O)CCl)CC2 (centres undefined) | -0.173 |
| Cc1c([N+](=O)[O-])c([N+](=O)[O-])nn1CC(=O)N1CCCCC1 | -0.199 |
| CC(C)(C)NC(=O)COC(=O)/C=C/c1ccc(F)cc1 | -0.0768 |
| CCOC(=O)c1nnn(CC(=O)N2N=C(c3cc(C)ccc3C)CC2c2ccc(OC)cc2)c1C(=O)OCC (centres undefined) | -0.378 |
| CCN(CC)CCCn1c(C)cc2c(c1=O)C(c1ccc(OC)c(OC)c1OC)C(C#N)=C(N)O2 (centres undefined) | -0.47 |
| O=C(COC(=O)c1cccnc1)Nc1ccccc1 | 0.274 |
| CCOC(=O)C1=C(C)NC(=O)NC1c1ccc(OC)c(CN2CCOCC2)c1 (centres undefined) | 0.00374 |
| CCOc1ccc(N2C(=O)c3ccccc3C2O)cc1 (centres undefined) | 8.14 (active) |
| CCOC(=O)c1cnc(SC)nc1N | -0.0813 |
| CCCC(=O)Nc1ccc(Cl)c(NC(=O)C(C)(C)C)c1 | -0.219 |
| O=C(COc1ccccc1Cl)NC(=S)N1CCc2ccccc21 | 12.1 (active) |
| CC(C)(C)NC(=O)c1nc2ccccc2s1 | 0.283 |
| Cc1ccc(C(=O)N2CC(C)OC(C)C2)c(Cl)c1 (centres undefined) | -0.0463 |
| COc1cccc(C(=O)Cn2c(=O)n(CC3CCCO3)c(=O)c3ccccc32)c1 (centres undefined) | -0.719 |
| O=C(NCC1CCCO1)c1sc2ccccc2c1Cl (centres undefined) | -0.467 |
| C/C(Cc1ccccc1)=N\NC(=O)c1ccc(F)cc1 | 0.49 |
| CC(C(=O)Nc1ccc(F)c(F)c1F)N(C)CC(=O)Nc1ccccc1Br (centres undefined) | -0.465 |
| CCOC(=O)c1cnc(SCC(=O)Nc2nc(C)c(C)s2)nc1N | 3.65 (active) |
| Cn1cccc1Cc1nnc(SCC(=O)NC2CCCC2)n1-c1ccc(F)cc1 | 2.33 |
| O=c1c(O)c(-c2ccc3c(c2)OCO3)oc2ccccc12 | -0.981 |
| CCCCCCn1cnc2c(c1=O)c1nc3ccccc3nc1n2Cc1cccs1 | -1.43 |
| O=C(CN1CCN(C(c2ccccc2)c2ccccc2)CC1)N1CCOCC1 | -0.28 |

| Structure (SMILES) | z-score |
| --- | --- |
| C=CCNC(=O)/C(=C\c1ccc2c(c1)OCO2)NC(=O)c1ccc(Br)cc1 | -0.116 |
| Cc1ccc(C)c(NS(=O)(=O)c2cc(C(=O)NCc3ccco3)ccc2C)c1 | -0.408 |
| CC(C)(CO)Nc1nc(N2CCCC2)nc(N2CCCC2)n1 | 2.09 |
| N#Cc1ccccc1CSc1ccc(-c2nc3ccccc3[nH]2)cn1 | -0.154 |
| CCOC(=O)N1CCN(CC(=O)Nc2ccc(C)c(Br)c2)CC1 | -0.241 |
| CN(C)CCSc1nc(-c2ccccc2)nc2c1COC(C)(C)C2 | -0.143 |
| O=C(Nc1ncc2c(n1)-c1ccccc1CC2)c1cccc(Cl)c1 | -0.891 |
| CN1C2C=C3C(C#N)=C(N)C(C#N)(C#N)[C@@H](c4cccs4)C3C1CC2 (some centres undefined) | 2.54 |
| CCC(CC)c1nnc(NC(=O)c2cc(-c3ccccc3)nc3ccccc23)s1 | -0.847 |
| CCOc1ccc(C(C)=O)cc1N1C(=O)C2C(C1=O)C1C=CC2C12CC2 (centres undefined) | 4.92 (active) |
| CCN(CC)CC(O)COCCC12CC3CC(CC(C3)C1)C2 (centres undefined) | 3.04 (active) |
| O=S1(=O)C[C@@H](O)[C@@H](Nc2ccc(Cl)cc2)C1 | -0.343 |
| CCN(CC)C(=O)CSc1ncnc2c1cnn2Cc1ccccc1 | 0.13 |
| Cc1ccc(S(=O)(=O)N2CCN(C3CC(=O)N(Cc4ccccc4)C3=O)CC2)cc1C (centres undefined) | -0.767 |
| COc1ccc(N=c2oc3cc(O)ccc3cc2C(=O)NCC2CCCO2)c(OC)c1 (centres undefined) | -0.403 |
| O=C1c2ccccc2CC1(Cc1ccccc1)Cc1ccccc1 | -0.201 |
| Cc1nn(C)cc1NC(=O)CC12CC3CC(CC(C3)C1)C2 | -0.0159 |
| CC1=CC(C)(C)Nc2ccc(OC(=O)C(Cc3ccccc3)N3C(=O)C4CCCCC4C3=O)cc21 (centres undefined) | 2.63 |
| O=P(c1ccccc1)(c1ccccc1)N(c1ccccc1)c1ccccc1 | -0.752 |
| CN(C(=O)c1ccccn1)c1nnc(-c2ccncc2)s1 | -0.931 |
| Cc1ccc(C(=O)Nc2nnc(-c3ccco3)o2)cc1 | 0.435 |
| CC(Oc1ccccc1)C(=O)NC1CCN(Cc2ccccc2)CC1 (centres undefined) | -2.68 |

Reference: PubChem BioAssay AID488969 (Vanderbilt High Throughput Screening Facility, 2010)
